Laboratory results as given in PubChem BioAssay AID588334 (Broad Institute, 2011).
Among all 300,000 compounds or so, about 2,300 (0.77%) were called active. The sample holds actives, similar compounds and a random draw of the others, so the mix is not that of the screen.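 The calls were made as follows: active = mean activation of at least 80% with every replicate also reaching 80%; inconclusive = mean reaches 80% but some replicate falls short; inactive = the rest.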

experiment: activators of MITF-driven TRPM1 promoter reporter, primary screen, cell-based, SK-MEL-5, luciferase, single point (AID 588334); settings: SK-MEL-5 TRPM1-promoter luciferase, 24 h; at 12.5 µM; stronger effect = higher value; % of positive control, neutral wells = 0;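 also: 0% = neutral control wells and 100% = parthenolide positive control wells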

Question: Which activation does the source give for `O=C(CSc1nnc(-c2ccco2)n1-c1ccccc1)NCCc1ccccc1` here?
Answer: Its activation is -10.2% (inactive).

Question: Which activation does the source give for `CCC(CO)Oc1cc(NC(=O)c2cccc3ccccc23)c2ncn(C(C)C)c2c1` (stereo not drawn) here?
Answer: Its activation is -4.63% (inactive).

Question: Which activation does the source give for `CC(C)(C)c1nnc2sc(SCC(O)=C(C#N)c3nc4ccccc4[nH]3)nn2c1=O` here?
Answer: The activation was 7.19% (inactive).

Question: Which activation does the source give for `CC1CN(Cc2ccccc2)C(=S)NC1=O` (stereo not drawn) here?
Answer: Its activation is 3.25% (inactive).

Question: For `Nc1cc2c(cc1Br)-c1ccc(F)cc1C2=O`, which activation is on record?
Answer: The activation was 7.07% (inactive).

Question: Which activation does the source give for `Cc1ccc(C(=O)NCCNS(=O)(=O)c2ccccc2)cc1` here?
Answer: The activation was 0.954% (inactive).

Question: For `COc1ccc(NC(=O)Nc2ccc3nsnc3c2)cc1`, which activation is on record?
Answer: Its activation is 92.9% (active).

Question: Which activation does the source give for `CC[C@]12c3[nH]c4cc(CCC(=O)N(C)C)ccc4c3CCN1C(=O)[C@@H](CC(=O)NCC13CC4CC(CC(C4)C1)C3)C[C@@H]2C(=O)N1CCN(C(=O)C2CC2)CC1` here?
Answer: Its activation is 5.19% (inactive).

Question: For `COc1cc(NC(=O)COC(=O)c2cc(S(=O)(=O)N3CCOCC3)ccc2F)cc(OC)c1`, which activation is on record?
Answer: The activation was 1.31% (inactive).

Question: Which activation does the source give for `Cc1ccc(NC(=S)NCc2ccccc2Cl)c(C)c1` here?
Answer: The activation was -11.2% (inactive).

Question: Which activation does the source give for `Cc1nc2cc(NC(=O)NCc3ccccc3)ccc2o1` here?
Answer: Its activation is 14.2% (inactive).

Question: With `CS(=O)(=O)N1CCc2cc(C(=O)Nc3ccccc3)ccc21` as the compound, how does the activation read?
Answer: The activation was 49.3% (inactive).

Question: Which activation does the source give for `O=S(=O)(Nc1ccc2ccccc2c1)N1CCCCC1` here?
Answer: The activation was 3.28% (inactive).

Question: For `CC(=O)c1cccc(NC(=O)Nc2ccc(C)cc2)c1`, which activation is on record?
Answer: The activation was 104% (active).

Question: For `COc1cc(C(=O)OCC(=O)NC23CC4CC(CC(C4)C2)C3)cc(OC)c1OC`, which activation is on record?
Answer: Its activation is -3.15% (inactive).

Question: For `CC(C)(C)c1ccc(/C=C/C(=O)NCCCn2ccnc2)cc1`, which activation is on record?
Answer: Its activation is -9.17% (inactive).

Question: Which activation does the source give for `COc1ccc(CNC(=O)COC(=O)C2=Cc3ccccc3OC2)cc1` here?
Answer: The activation was -1.47% (inactive).

Question: Which activation does the source give for `O=C(O)C1CCCCC1C(=O)Nc1ccc(Cl)cc1` (stereo not drawn) here?
Answer: Its activation is 20.2% (inactive).

Question: With `COc1cccc(CC(=NO)c2cccc(OC)c2)c1` as the compound, how does the activation read?
Answer: Its activation is 1.7% (inactive).

Question: Which activation does the source give for `O=C(Nc1cccc(S(=O)(=O)N2CCCCC2)c1)c1cncc(Br)c1` here?
Answer: The activation was -5.18% (inactive).

Question: With `O=C(NC1CCCCCC1)c1cccnc1Sc1ccc(Cl)cc1` as the compound, how does the activation read?
Answer: Its activation is 6.6% (inactive).

Question: Which activation does the source give for `CC(=O)OCC1(O)CC23CCC4c5ccoc5CCC4(C)C2CCC1C3` (stereo not drawn) here?
Answer: Its activation is -8.62% (inactive).

Question: With `Nc1ccc(-c2nnc(-c3ccccc3)o2)cc1` as the compound, how does the activation read?
Answer: The activation was 27.8% (inactive).

Question: For `CCCCc1ccc(NC(=S)N2CCCC(CO)C2)cc1` (stereo not drawn), which activation is on record?
Answer: The activation was 105% (active).

Question: With `CC(C)n1cnc2c(NCc3ccccc3)cc(OCC3CCN(C)CC3)cc21` as the compound, how does the activation read?
Answer: The activation was -31% (inactive).

Question: Which activation does the source give for `O=C(c1noc2c1CCCC2)N1CCc2ccccc2C1` here?
Answer: The activation was 127% (active).

Question: Which activation does the source give for `COc1cc(/C=C/CNC[C@H]2O[C@@H](n3cnc(C(N)=O)n3)[C@H](O)[C@@H]2O)ccc1O` here?
Answer: The activation was -8.98% (inactive).

Question: With `CN(C)C(CNC(=O)c1cc2ccccc2o1)c1ccccc1` (stereo not drawn) as the compound, how does the activation read?
Answer: Its activation is 1.76% (inactive).

Question: For `CC(C)N(C(=O)[C@H]1C[C@H](CC(=O)NC(C)(C)C)C(=O)N2CCc3c([nH]c4ccc(Cl)cc34)[C@]12C)C(C)C`, which activation is on record?
Answer: The activation was -26.3% (inactive).

Question: Which activation does the source give for `Cc1ccc(OCc2cc(C(=O)N(C)CCc3ccccc3)no2)cc1C` here?
Answer: The activation was 111% (active).

Question: For `Cc1ccc(C)c(C(C)NC(=O)C2CCCO2)c1` (stereo not drawn), which activation is on record?
Answer: Its activation is -7.6% (inactive).

Question: With `N#CC(Cc1cc2ccccc2n1S(=O)(=O)c1ccccc1)OCc1ccccc1` (stereo not drawn) as the compound, how does the activation read?
Answer: Its activation is -2.16% (inactive).

Question: Which activation does the source give for `CCOc1ccc(C(=O)Nc2cccc(-c3ccc4nncn4n3)c2)cc1` here?
Answer: The activation was 52.8% (inactive).

Question: For `O=C(c1cnn2ccccc12)N1CCc2ccccc21`, which activation is on record?
Answer: Its activation is 91.5% (active).

Question: With `COc1ccc([C@H]2CC(=O)C=C(/C=C/c3ccccc3)C2)cc1` as the compound, how does the activation read?
Answer: Its activation is 84.7% (active).

Question: For `CCOC(=O)C(C)n1cnc2sc(C)c(C)c2c1=O` (stereo not drawn), which activation is on record?
Answer: The activation was 2.04% (inactive).

Question: With `Cc1ccc2cc(/C=N/Nc3ccc(C(=O)O)cc3)c(Cl)nc2c1` as the compound, how does the activation read?
Answer: The activation was 99.2% (active).

Question: With `Cc1cc(OCc2cc(C(=O)NCc3cc(C(C)C)no3)no2)cc(C)c1Cl` as the compound, how does the activation read?
Answer: The activation was 84.2% (active).

Question: For `COc1ccc(CNCCCn2cnc3c(OCc4ccccc4)ncnc32)cc1`, which activation is on record?
Answer: Its activation is 7.28% (inactive).

Question: With `COCCNC(=O)Cn1cc(C(=O)c2cccs2)c2ccccc21` as the compound, how does the activation read?
Answer: The activation was 7.95% (inactive).

Question: For `O=C(Nc1nc(-c2cccnc2)cs1)c1ccccc1F`, which activation is on record?
Answer: Its activation is 72.7% (inactive).

Question: Which activation does the source give for `CC(=O)c1sc(N/N=C/c2ccc(C(C)C)cc2)nc1C` here?
Answer: Its activation is 94.8% (active).

Question: For `Cn1c(-c2ccc(C(F)(F)F)cc2)cc2onc(-c3ccccc3)c2c1=O`, which activation is on record?
Answer: The activation was 126% (active).

Question: Which activation does the source give for `C[C@H](O)[C@@H]1C(=O)N2CCc3ccc(N4CCOCC4)cc3[C@@H]2C[C@@H]1N(C)C(=O)C(C)(C)C` here?
Answer: Its activation is 3.72% (inactive).

Question: For `CC(=NNC(=O)c1ccncc1)c1ccc(Cl)c(Cl)c1`, which activation is on record?
Answer: Its activation is 4.45% (inactive).

Question: For `COc1ccc([C@H]2CC(=O)C=C(c3ccc(C)cc3)C2)cc1`, which activation is on record?
Answer: The activation was 18.7% (inactive).

Question: Which activation does the source give for `Cc1ccc(C(=O)NC(=S)Nc2ccccc2C)cc1` here?
Answer: The activation was 51.8% (inactive).

Question: For `Cc1cc(/C=C2/SC(=O)N(CC(=O)OC(C)C)C2=O)c(C)n1C`, which activation is on record?
Answer: The activation was 97.9% (active).

Question: With `COc1ccc(-c2ccc3c(c2)C2CC3CCN2CCC#N)cc1` (stereo not drawn) as the compound, how does the activation read?
Answer: The activation was 0.239% (inactive).

Question: With `C/C(=C\C(=O)c1cccnc1)Nc1ccc(C)c(C)c1` as the compound, how does the activation read?
Answer: Its activation is 104% (active).

Question: With `CC(=O)N1CCc2ccc(N)cc21` as the compound, how does the activation read?
Answer: Its activation is -5.2% (inactive).

Question: Which activation does the source give for `CC(C)OC(=O)CN1C(=O)C(=O)c2ccccc21` here?
Answer: The activation was -5.18% (inactive).

Question: With `CN(c1ccccc1)S(=O)(=O)c1cc(C(=O)N2CCN(c3ncccn3)CC2)ccc1Cl` as the compound, how does the activation read?
Answer: The activation was -2.71% (inactive).

Question: For `O=C(O)c1ccc(N/N=C/c2ccc3ncccc3c2)cc1`, which activation is on record?
Answer: The activation was -58.9% (inactive).

Question: For `Cc1c(NC(=O)c2cc(-c3ccc(Br)cc3)on2)c(=O)n(-c2ccccc2)n1C`, which activation is on record?
Answer: The activation was 6.12% (inactive).

Question: Which activation does the source give for `CCOc1cc(C(=O)N(Cc2ccccc2)c2ccc(C)cc2)ccc1OCC(=O)N1CCOCC1` here?
Answer: The activation was -10.1% (inactive).

Question: For `Fc1ccc2cnc(-c3ccccc3)cc2c1`, which activation is on record?
Answer: The activation was 63.9% (inactive).

Question: With `O=C(NCc1ccc2c(c1)OCO2)c1ccc(Cl)s1` as the compound, how does the activation read?
Answer: The activation was 9.51% (inactive).

Question: Which activation does the source give for `CN(C(=O)c1cccc(NC(=O)Cc2ccc(NC(=O)C3CCCN(C(=O)C4CCCC4)C3)cc2)c1)C1CCC1` (stereo not drawn) here?
Answer: Its activation is -9.98% (inactive).

Question: With `CCCOC(=O)c1[nH]c2c(c1C)C(=O)CC(c1cccs1)C2` (stereo not drawn) as the compound, how does the activation read?
Answer: The activation was -44.3% (inactive).

Question: For `Cc1cccc(NC(=O)c2ccc(S(=O)(=O)N(C)c3ccccc3)cc2)n1`, which activation is on record?
Answer: Its activation is 1.38% (inactive).

Question: Which activation does the source give for `O=CN1CCN(C(=O)c2ccc(Br)o2)CC1` here?
Answer: The activation was -12.5% (inactive).

Question: For `Cc1cnc(C(=O)OCC(=O)N2CCc3ccccc32)cn1`, which activation is on record?
Answer: Its activation is -0.372% (inactive).
